Measurements from PubChem BioAssay (NCATS).
Inconclusive results are not listed. The source made the active and inactive calls. Unless noted, calls follow the shape of the dose curve; as a rule, active = well fitted curve in the direction sought with a large enough effect; inconclusive = small, poorly fitted or top-dose-only effect, or another doubt; inactive = no such curve, though single readings can be large; an effect the other way counts as inactive or inconclusive.

How the values were obtained:
[1] = qHTS assay for measurement of the activity of small molecule inhibitors on Zika virus induced Caspase-3 activity in human iPSC derived neural progenitor cells (hNPCs) (AID 1224857); also: % of control where 0% means no effect; nearly all actives have a fitted effect of over 65% in size
Procedure, shortened: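 Quantitative HTS format: human iPSC neural progenitors, 1 h compound pretreatment, ZIKV 2 FFU/cell for 6 h at 37 C. Percent inhibition derived from luminescent caspase-3/7 signal between uninfected and infected controls.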

[2] = qHTS assay for measurement of the activity of small molecule inhibitors on Zika virus induced Caspase-3 activity in human astrocytoma cells (AID 1224859);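 also: plate controls were ZIKV-infected untreated cells for no effect and uninfected cells for full effect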
Procedure, shortened: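 Readout is luminescence from Caspase-Glo 3/7 added after a 6 h ZIKV infection (2 FFU/cell) of compound-pretreated (1 h) SNB-19 cells; data expressed as % inhibition versus uninfected and infected wells.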

[3] = qHTS assay to identify small molecule inhibitors of chordoma cells - UCH-2 (AID 1259356); also: series mostly up to about 46 µM; % is scaled to controls: 0 for no effect and ±100 for the full control effect
[4] = P-glycoprotein substrates identified in KB-8-5-11 adenocarcinoma cell line, qHTS therapeutic library screen (AID 1346987); also: nearly all actives have a fitted effect of over 65% in size; also: potency is read from the fitted curve at half-maximal effect
Procedure, shortened: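 KB-8-5-11, a colchicine-selected P-gp-overexpressing KB-3-1 subline, was grown without colchicine for the assay. Cells were seeded at 500 cells/well, dosed in concentration-response and incubated 72 h at 37 degree C, 5% CO2. Viability was read by CellTiter-Glo luminescence.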

[5] = Natriuretic polypeptide receptor (hNpr1) antagonism - Pilot counterscreen GloSensor control cell line (AID 1347045; calls by dose curve; also: series mostly up to about 38 µM; % is scaled to controls: 0 for no effect and ±100 for the full control effect)
Procedure, shortened: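 HEK293 cGMP GloSensor cells preloaded 2 h with 2% GloSensor reagent, then compound 30 min before baseline luminescence read. Stimulated with 50 uM sodium nitroprusside, 20 min at room temperature, then read again; counterscreen for Npr1 antagonism.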

[6] = target: Atrial natriuretic peptide receptor 1 (Homo sapiens) (UniProt P16066); experiment: Natriuretic polypeptide receptor (hNpr1) antagonism - Pilot screen (AID 1347049; calls by dose curve;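 also: agonist-evoked cGMP luminescence read 20 min after hNppA addition; series mostly up to about 58 µM; % is scaled to controls: 0 for no effect and ±100 for the full control effect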)
Atrial natriuretic peptide receptor 1 (Homo sapiens), sequence (P16066 whole entry, looked up): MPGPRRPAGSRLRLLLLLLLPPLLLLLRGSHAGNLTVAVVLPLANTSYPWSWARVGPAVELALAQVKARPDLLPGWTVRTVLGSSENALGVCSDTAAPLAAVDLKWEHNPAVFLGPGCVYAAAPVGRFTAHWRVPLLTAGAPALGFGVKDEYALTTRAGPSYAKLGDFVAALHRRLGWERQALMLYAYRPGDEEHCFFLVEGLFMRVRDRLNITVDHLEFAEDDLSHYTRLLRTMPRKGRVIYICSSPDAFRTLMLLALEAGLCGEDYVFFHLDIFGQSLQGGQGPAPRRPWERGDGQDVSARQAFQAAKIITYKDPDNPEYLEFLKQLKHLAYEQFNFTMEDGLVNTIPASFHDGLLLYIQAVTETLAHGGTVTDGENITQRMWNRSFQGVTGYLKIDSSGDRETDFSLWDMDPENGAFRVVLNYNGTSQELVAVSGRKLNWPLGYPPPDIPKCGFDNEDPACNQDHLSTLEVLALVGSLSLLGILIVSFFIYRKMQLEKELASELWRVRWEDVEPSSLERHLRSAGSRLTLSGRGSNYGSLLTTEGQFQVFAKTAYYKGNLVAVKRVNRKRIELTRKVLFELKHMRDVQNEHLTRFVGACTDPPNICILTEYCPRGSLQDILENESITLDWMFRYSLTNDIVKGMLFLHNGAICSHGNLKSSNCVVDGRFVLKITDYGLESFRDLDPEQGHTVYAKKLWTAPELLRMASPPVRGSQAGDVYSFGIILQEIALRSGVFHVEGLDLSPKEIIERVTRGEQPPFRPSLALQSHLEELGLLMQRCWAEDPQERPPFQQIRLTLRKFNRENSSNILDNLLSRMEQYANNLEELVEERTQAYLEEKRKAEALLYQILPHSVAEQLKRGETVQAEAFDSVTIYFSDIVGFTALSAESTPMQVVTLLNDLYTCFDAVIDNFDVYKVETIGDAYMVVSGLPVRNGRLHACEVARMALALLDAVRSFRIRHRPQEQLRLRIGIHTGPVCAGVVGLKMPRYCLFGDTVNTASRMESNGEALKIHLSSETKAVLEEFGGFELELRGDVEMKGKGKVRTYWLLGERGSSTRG
Procedure, shortened: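 HEK293 cells co-expressing hNpr1 and the GloSensor pGS-40F cGMP luciferase sensor were preloaded with 2% GloSensor reagent for 2 h. Compounds were added for 30 min at room temperature, then cells were stimulated with 0.1 nM hNppA for 20 min before luminescence readout.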

[7] = target: Atrial natriuretic peptide receptor 2 (Homo sapiens) (UniProt P20594); experiment: Natriuretic polypeptide receptor (hNpr2) antagonism - Pilot subtype selectivity assay (AID 1347050; calls by dose curve; also: % is scaled to controls: 0 for no effect and ±100 for the full control effect)
Atrial natriuretic peptide receptor 2 (Homo sapiens), sequence (P20594 whole entry, looked up): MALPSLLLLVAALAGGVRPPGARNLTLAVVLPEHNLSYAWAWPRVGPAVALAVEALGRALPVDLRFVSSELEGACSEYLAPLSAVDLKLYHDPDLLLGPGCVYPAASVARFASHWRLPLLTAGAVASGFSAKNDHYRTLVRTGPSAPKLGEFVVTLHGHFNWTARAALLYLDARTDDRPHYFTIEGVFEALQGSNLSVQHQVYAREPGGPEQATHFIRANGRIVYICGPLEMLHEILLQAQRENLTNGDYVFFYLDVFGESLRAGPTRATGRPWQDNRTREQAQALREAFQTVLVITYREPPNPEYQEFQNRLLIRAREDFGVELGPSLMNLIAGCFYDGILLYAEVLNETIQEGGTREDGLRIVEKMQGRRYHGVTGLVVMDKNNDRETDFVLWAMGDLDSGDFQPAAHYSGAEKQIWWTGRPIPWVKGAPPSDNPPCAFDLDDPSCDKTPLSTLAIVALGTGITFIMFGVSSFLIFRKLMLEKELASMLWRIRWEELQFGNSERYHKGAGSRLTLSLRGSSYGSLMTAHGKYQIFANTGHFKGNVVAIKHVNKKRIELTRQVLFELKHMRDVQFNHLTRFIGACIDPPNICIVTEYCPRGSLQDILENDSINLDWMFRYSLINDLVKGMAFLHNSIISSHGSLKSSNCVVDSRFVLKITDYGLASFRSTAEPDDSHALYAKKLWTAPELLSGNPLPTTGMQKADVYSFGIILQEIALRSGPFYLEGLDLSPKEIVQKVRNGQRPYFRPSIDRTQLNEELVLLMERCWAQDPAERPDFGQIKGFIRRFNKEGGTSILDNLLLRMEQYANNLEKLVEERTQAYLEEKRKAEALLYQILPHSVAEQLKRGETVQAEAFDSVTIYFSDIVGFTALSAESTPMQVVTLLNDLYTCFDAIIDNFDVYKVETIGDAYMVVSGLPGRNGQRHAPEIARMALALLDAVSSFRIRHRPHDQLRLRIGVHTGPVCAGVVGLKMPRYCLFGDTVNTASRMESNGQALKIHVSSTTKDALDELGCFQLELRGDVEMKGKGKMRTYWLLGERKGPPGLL
Procedure, shortened: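 cGMP-sensor HEK293/hNpr2 cells; 2% GloSensor reagent 2 h RT; compounds 30 min; baseline luminescence read; 1 nM hNppC agonist 20 min RT; final luminescence read by CCD camera. Antagonism = reduced post-agonist signal.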

[8] = NS1 protein of Zika virus - qHTS assay to identify small molecule inhibitors in human HEK 293 cells (AID 1347053); also: nearly all actives have a fitted effect of over 55% in size; also: potency is read from the fitted curve at half-maximal effect;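 as to activity change, negative = inhibition: series mostly up to about 46 µM; plate controls were infected untreated cells for no effect and uninfected cells for full effect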
Procedure, shortened: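 HEK 293; 20 h pre-culture, 37 C/5% CO2; cpd 1 h pre-infection; ZIKV MR766, MOI = 0.5, 24 h, 37 C; TR-FRET NS1 readout (two anti-NS1 Abs); norm. to no-virus vs infected.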

[9] = target: Tyrosine-protein phosphatase non-receptor type substrate 1 (Homo sapiens) + Leukocyte surface antigen CD47 (Homo sapiens) (UniProt P78324+Q08722); experiment: CD47-SIRPalpha protein protein interaction - LANCE assay qHTS validation (AID 1347057; active = well fitted curve in the direction sought with a large enough effect in the signal ratio, with a control signal flat, not every such curve was filed as active; the % refers to the signal ratio; also: series mostly up to about 38 µM; 0% is about no effect)
Tyrosine-protein phosphatase non-receptor type substrate 1 (Homo sapiens) + Leukocyte surface antigen CD47 (Homo sapiens), sequence (P78324 whole entry, looked up): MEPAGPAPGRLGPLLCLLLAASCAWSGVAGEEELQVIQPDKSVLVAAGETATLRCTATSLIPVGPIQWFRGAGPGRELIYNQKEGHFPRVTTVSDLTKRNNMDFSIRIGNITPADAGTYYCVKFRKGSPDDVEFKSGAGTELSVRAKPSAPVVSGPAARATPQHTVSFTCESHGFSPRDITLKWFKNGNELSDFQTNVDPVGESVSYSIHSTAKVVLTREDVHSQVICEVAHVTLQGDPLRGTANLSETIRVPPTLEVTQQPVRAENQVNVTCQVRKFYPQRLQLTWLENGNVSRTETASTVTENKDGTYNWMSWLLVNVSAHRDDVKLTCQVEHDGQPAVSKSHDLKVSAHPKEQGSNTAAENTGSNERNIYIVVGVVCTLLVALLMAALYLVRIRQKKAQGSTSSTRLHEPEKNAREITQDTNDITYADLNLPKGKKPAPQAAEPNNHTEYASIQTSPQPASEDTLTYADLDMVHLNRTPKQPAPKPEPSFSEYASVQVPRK
Tyrosine-protein phosphatase non-receptor type substrate 1 (Homo sapiens) + Leukocyte surface antigen CD47 (Homo sapiens), sequence (Q08722 whole entry, looked up): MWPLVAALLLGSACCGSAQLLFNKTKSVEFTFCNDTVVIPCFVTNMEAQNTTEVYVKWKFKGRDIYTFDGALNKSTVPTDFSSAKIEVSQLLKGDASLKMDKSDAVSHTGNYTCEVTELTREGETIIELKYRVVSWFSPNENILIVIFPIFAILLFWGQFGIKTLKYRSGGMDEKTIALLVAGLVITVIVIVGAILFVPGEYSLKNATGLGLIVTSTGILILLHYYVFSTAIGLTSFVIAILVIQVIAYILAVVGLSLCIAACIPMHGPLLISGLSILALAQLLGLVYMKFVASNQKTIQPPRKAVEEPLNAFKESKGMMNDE
Procedure, shortened: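 First, His-tagged CD47 and Eu-labelled anti-His antibody met the compound for 30 min; next, site-specifically biotinylated SIRPalpha was added for 30 min; finally streptavidin-APC was added before reading the TR-FRET ratio.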

[10] = qHTS assay to identify small molecule inhibitors of chordoma cells - UCH-1 (AID 1259355); also: % is scaled to controls: 0 for no effect and ±100 for the full control effect; nearly all actives have a fitted effect of over 55% in size
Procedure, shortened: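 Luminescent ATP read-out (CellTiter-Glo, 30min at room temperature) measured viability of UCH-1 cells exposed for 48hr to test drugs at 15 concentrations, co-dosed with a five-agent combination of auranofin, camptothecin, doxorubicin, rubitecan and topotecan.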

CCCC1O[C@@H]2C[C@H]3[C@@H]4CCC5=CC(=O)C=C[C@]5(C)[C@H]4[C@@H](O)C[C@]3(C)[C@]2(C(=O)CO)O1 (stereo partly specified)
inactive: outcome [1] | outcome [2] | Potency [3] | Potency [4] | outcome [5] | outcome [6] | outcome [7] | Potency [8] | outcome [9]

Oc1c(I)cc(Cl)c2cccnc12
inactive: outcome [1] | outcome [2] | Potency [3]

Cc1ncc(CSSCc2cnc(C)c(O)c2CO)c(CO)c1O
inactive: outcome [1] | outcome [2] | Potency [3] | Potency [4] | Potency [8]

Oc1ccc(O)cc1
inactive: outcome [1] | outcome [2] | Potency [3] | Potency [4] | outcome [6] | outcome [7] | Potency [8] | outcome [9]

C[C@H](O)C(=O)Nc1c(I)c(C(=O)NC(CO)CO)c(I)c(C(=O)NC(CO)CO)c1I
inactive: outcome [1] | outcome [2] | Potency [3] | Potency [4] | Potency [8]

CNCCC=C1c2ccccc2CCc2ccccc21
active: Potency [4] 20.6 µM
inactive: outcome [1] | outcome [2] | Potency [3] | outcome [6] | Potency [8] | outcome [9]

CC(C)(C)CC(C)(C)c1ccc(OCCOCC[N+](C)(C)Cc2ccccc2)cc1
active: Potency [8] 12.6 µM
inactive: outcome [1] | outcome [2] | Potency [3] | Potency [4]

CN(C)C(=S)SC(=S)N(C)C
inactive: outcome [1] | outcome [2] | Potency [3] | Potency [4]

C[C@]12C=CC(=O)C=C1[C@@H](F)C[C@@H]1[C@@H]2[C@@H](O)C[C@@]2(C)[C@H]1CC[C@]2(O)C(=O)CO
inactive: outcome [1] | outcome [2] | Potency [3] | Potency [4] | Potency [8]

O=C1OC2(c3ccc(O)cc3Oc3cc(O)ccc32)c2ccccc21
inactive: outcome [1] | outcome [2] | Potency [3] | Potency [4] | Potency [8]

CCCCOc1ccc(C(=O)CCN2CCCCC2)cc1
inactive: outcome [1] | outcome [2] | Potency [10] | Potency [8]

Cc1ccc(C(=O)C(C)CN2CCCCC2)cc1 (stereo unspecified)
inactive: outcome [1] | outcome [2] | Potency [3] | Potency [4] | Potency [8]

CC1(C)O[C@@H]2[C@@H](CO[C@@]3(COS(N)(=O)=O)OC(C)(C)O[C@@H]23)O1
inactive: outcome [1] | outcome [2] | Potency [3] | Potency [4] | Potency [8]

NC[C@H]1O[C@H](O[C@H]2[C@H](O[C@@H]3O[C@H](CO)[C@@H](O)[C@H]3O)C(O)[C@H](N)C[C@@H]2N)[C@H](N)[C@@H](O)[C@@H]1O (stereo partly specified)
inactive: activity change, negative = inhibition [1] 16.5% [at 9.06 µM] | activity change, negative = inhibition [2] 3.88% [at 9.06 µM] | Potency [3] | Potency [4] | activity change, negative = inhibition [8] -23.8% [at 9.2 µM]

CCCCCCCCCCCCCCCCCC(=O)OCC(O)CO (stereo unspecified)
inactive: outcome [1] | outcome [2] | Potency [3] | Potency [4] | Potency [8]

CC(=O)OCC(=O)[C@@]12N=C(C)O[C@@H]1C[C@H]1[C@@H]3CCC4=CC(=O)C=C[C@]4(C)[C@H]3[C@@H](O)C[C@@]12C
inactive: outcome [1] | outcome [2] | Potency [3] | Potency [4] | Potency [8]

COc1c2occc2c(OC)c2c(=O)cc(C)oc12
inactive: outcome [1] | outcome [2] | Potency [3] | Potency [4] | Potency [8]

CC1(C)O[C@@H]2C[C@H]3[C@@H]4C[C@H](F)C5=CC(=O)CC[C@]5(C)[C@H]4[C@@H](O)C[C@]3(C)[C@]2(C(=O)CO)O1
inactive: outcome [1] | outcome [2] | Potency [3] | Potency [4] | Potency [8]

OCc1ccccc1O
inactive: outcome [1] | outcome [2] | Potency [3] | Potency [4] | Potency [8]

CC(=O)Oc1ccc(C(c2ccc(OC(C)=O)cc2)c2ccccn2)cc1
inactive: outcome [1] | outcome [2] | Potency [3] | Potency [4] | Potency [8]

CCC(=O)c1c(O)cc(O)cc1O
inactive: outcome [1] | outcome [2] | Potency [3] | Potency [4] | Potency [8]

COc1cc(/C=C/C(=O)O[C@H]2CC[C@]34C[C@]35CC[C@]3(C)[C@@H]([C@H](C)CCC=C(C)C)CC[C@@]3(C)[C@@H]5CC[C@H]4C2(C)C)ccc1O
inactive: outcome [1] | outcome [2] | Potency [3] | Potency [4] | Potency [8]

CCCN1CCCC[C@H]1C(=O)Nc1c(C)cccc1C
inactive: outcome [1] | outcome [2] | Potency [3] | Potency [4] | Potency [8]

CN1C2CCC1CC(OC(=O)c1c[nH]c3ccccc13)C2 (stereo unspecified)
inactive: outcome [1] | outcome [2] | Potency [10] | outcome [5] | outcome [6] | outcome [7] | Potency [8] | outcome [9]

CN(C)CCOc1ccccc1Cc1ccccc1
inactive: outcome [1] | outcome [2] | Potency [3] | Potency [4] | Potency [8]

COC(=O)[C@@H]1CC2=CC(=O)CC[C@]2(C)[C@@]23O[C@@H]2C[C@@]2(C)[C@@H](CC[C@@]24CCC(=O)O4)[C@H]13
inactive: outcome [1] | outcome [2] | Potency [3] | Potency [4] | Potency [8]

Cc1cc(O)c(C(C)C)cc1Cl
inactive: outcome [1] | outcome [2] | Potency [3] | Potency [4] | Potency [8]

Oc1cc(O)c2c(c1)O[C@H](c1ccc(O)c(O)c1)[C@H](O)C2
inactive: outcome [1] | outcome [2] | Potency [3] | Potency [4] | Potency [8]

CN(C)CC/C=C1\c2ccccc2Sc2ccc(Cl)cc21
inactive: outcome [1] | outcome [2] | Potency [3] | Potency [8]

CC1(C)O[C@@H]2C[C@H]3[C@@H]4CCC5=CC(=O)CC[C@]5(C)[C@@]4(F)[C@@H](O)C[C@]3(C)[C@]2(C(=O)CCl)O1
inactive: outcome [1] | outcome [2] | Potency [3] | Potency [4] | Potency [8]

CC(=O)N(O)CCCCCNC(=O)CCC(=O)N(O)CCCCCNC(=O)CCC(=O)N(O)CCCCCN
inactive: outcome [1] | outcome [2] | Potency [3] | Potency [4] | Potency [8]

COc1ccc(C2C(=O)c3ccccc3C2=O)cc1
inactive: outcome [1] | outcome [2] | Potency [3] | Potency [4] | Potency [8]

COc1cc(OC)cc(OC)c1
inactive: outcome [1] | outcome [2] | Potency [3] | Potency [4] | Potency [8]

CNCC[C@@H](Oc1ccccc1C)c1ccccc1
inactive: outcome [1] | outcome [2] | Potency [3] | Potency [4] | Potency [8]

N[C@H](Cc1c[nH]c2ccccc12)C(=O)O
inactive: outcome [1] | outcome [2] | Potency [3] | Potency [8]

Cc1cc(=O)n(-c2ccccc2)n1C
inactive: outcome [1] | outcome [2] | Potency [3] | Potency [4] | Potency [8]

C[C@H](CCC(=O)O)[C@H]1CC[C@H]2[C@@H]3C(=O)C[C@@H]4CC(=O)CC[C@]4(C)[C@H]3CC(=O)[C@]12C
inactive: outcome [1] | outcome [2] | Potency [3] | Potency [4] | Potency [8]

C[C@H]1C[C@H]2[C@@H]3CCC4=CC(=O)C=C[C@]4(C)[C@@]3(Cl)[C@@H](O)C[C@]2(C)[C@@]1(O)C(=O)CO
inactive: outcome [1] | outcome [2] | Potency [3] | Potency [4] | Potency [8]

COCc1c(C(C)C)nc(C(C)C)c(/C=C/[C@@H](O)C[C@@H](O)CC(=O)O)c1-c1ccc(F)cc1
active: Potency [4] 0.731 µM
inactive: outcome [1] | outcome [2] | Potency [3] | Potency [8]

CC(O)(P(=O)(O)O)P(=O)(O)O
inactive: outcome [1] | outcome [2] | Potency [3] | Potency [4] | Potency [8]

COc1ccc(OC)c(C(O)CNC(=O)CN)c1 (stereo unspecified)
inactive: outcome [1] | outcome [2] | Potency [3] | Potency [8]

C=CCc1ccc(O)c(OC)c1
inactive: outcome [1] | outcome [2] | Potency [3] | Potency [4] | Potency [8]

CCCCC(=O)O[C@]1(C(=O)CO)CC[C@H]2[C@@H]3CCC4=CC(=O)CC[C@]4(C)[C@H]3[C@@H](O)C[C@@]21C
inactive: outcome [1] | outcome [2] | Potency [3] | Potency [4] | Potency [8]

CC(O)C(=O)O (stereo unspecified)
inactive: outcome [1] | outcome [2] | Potency [3] | Potency [4] | Potency [8]

CC[N+](CC)(CCNC(=O)C(=O)NCC[N+](CC)(CC)Cc1ccccc1Cl)Cc1ccccc1Cl
inactive: outcome [1] | outcome [2] | Potency [3] | Potency [4] | Potency [8]

CCCC(=O)O[C@]1(C(=O)CO)CC[C@H]2[C@@H]3CCC4=CC(=O)CC[C@]4(C)[C@H]3[C@@H](O)C[C@@]21C
inactive: outcome [1] | outcome [2] | Potency [3] | Potency [4] | Potency [8]

NC(CS)C(=O)O (stereo unspecified)
inactive: outcome [1] | outcome [2] | Potency [3] | Potency [4] | Potency [8]

CC(C)(C(=O)c1cccnc1)c1cccnc1
inactive: outcome [1] | outcome [2] | Potency [3] | Potency [4] | Potency [8]

CN1CCN(C(c2ccccc2)c2ccccc2)CC1
inactive: outcome [1] | outcome [2] | Potency [3] | Potency [4] | Potency [8]

Cc1c(C(C)C)c(=O)n(-c2ccccc2)n1C
inactive: outcome [1] | outcome [2] | Potency [3] | Potency [4] | Potency [8]

CCOc1ccc2nc3cc(N)ccc3c(N)c2c1
inactive: outcome [1] | outcome [2] | Potency [3] | Potency [4] | Potency [8]

CN(C)CCCOc1nn(Cc2ccccc2)c2ccccc12
inactive: outcome [1] | outcome [2] | Potency [3] | Potency [4] | Potency [8]

CN1CCC[C@@H]1c1cccnc1
inactive: outcome [1] | outcome [2] | Potency [3] | Potency [4] | Potency [8]

CC(C)COC(=O)c1ccc(N)cc1
inactive: outcome [1] | outcome [2] | Potency [3] | Potency [4] | Potency [8]

C=C(CC)C(=O)c1ccc(OCC(=O)O)c(Cl)c1Cl
inactive: outcome [1] | outcome [2] | Potency [3] | Potency [4] | Potency [8]

COC(=O)[C@H]1[C@H]2C[C@H]3c4[nH]c5ccccc5c4CCN3C[C@H]2CC[C@@H]1O
inactive: outcome [1] | outcome [2] | Potency [3] | outcome [6] | outcome [7] | Potency [8]
